Results filed as inconclusive are left out. The source made the active and inactive calls.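 The calls were made as follows: active = viability at or below 27.92% in each of two runs, the all-compound median minus 4 SD; inconclusive = no clear call, values can overlap the other calls; inactive = the rest.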
Test: viability of PTEN-null HCT116 cells – cell-based, HCT116 clonal line, CellTiter-Glo, pilot screen (AID 824);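 also: 0% = 20 µM Hyamine control and 100% = vehicle cell control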
Conditions: HCT116 PTEN-deleted viability, 60 h, at 10 µM, active compounds read low

Compound	viability
COc1ccc(C2C(C(=O)N3CCOCC3)CCC(=O)N2c2cc(OC)c(OC)c(OC)c2)cc1 (stereo not given)	102% (inactive)
COc1ccccc1C(=O)Nc1nnc(-c2ccc3c(c2)CCCC3)o1	85.1% (inactive)
CCc1ccc(NC(=O)C2CC=CCC2C(=O)O)cc1 (stereo not given)	98.9% (inactive)
O=C(Cn1cc2c(n1)CCCCC2)Nc1ccc(F)cc1F	97% (inactive)
Nc1c(C(=O)c2ccc(Br)s2)oc2ccccc12	88.7% (inactive)
O=C1c2ccccc2C(Nc2cccnc2)N1Cc1ccc2c(c1)OCO2 (stereo not given)	104% (inactive)
Cn1c(Cn2c(=O)sc3ccccc32)nnc1SCC(=O)N1CCCCCC1	95.2% (inactive)
CCS(=O)(=O)N1CCN(Cc2nc3ccccc3c(=O)[nH]2)CC1	91.8% (inactive)
Cc1cccc(OCc2nnc(SCC(=O)NCCc3ccccc3)o2)c1	95.2% (inactive)
CC(=O)Nc1ccc(NC2(C)C(=O)c3ccccc3C2=O)cc1	102% (inactive)
COC(=O)c1cn(C(C)C(=O)NCc2ccco2)c2ccccc12 (stereo not given)	102% (inactive)
O=C1N2CN(C(c3ccccc3)c3ccccc3)CN=C2SC1(CO)CO	74.8% (inactive)
CC(C)N1C(=O)CCC1C(=O)NCc1ccccc1Cl (stereo not given)	98.9% (inactive)
O=C(COC(=O)c1ccc(S(=O)(=O)NCc2ccco2)cc1)Nc1ccccc1OC(F)F	93.7% (inactive)
Cn1c(NC(=O)CC(C)(C)C)cc(=O)n(C)c1=O	105% (inactive)
O=C(Nc1ccc2oc(-c3ccccc3)nc2c1)c1ccncc1	77.9% (inactive)
Cc1nccn1-c1ncnc2sc3c(c12)CCCC3	93.5% (inactive)
O=C(c1ccc2snnc2c1)N1CCCC1	94.2% (inactive)
CCC(Oc1ccccc1)C(=O)Nc1cc(C)on1 (stereo not given)	90.2% (inactive)
Cc1cc(C)n(Cc2ccccc2F)c(=O)c1C#N	96.9% (inactive)

Compound	viability
CC(=O)C1=C(O)C(=O)N(CC(=O)O)C1c1ccccc1Cl (stereo not given)	104% (inactive)
O=C(C(c1ccccc1)c1ccccc1)N1CCOCC1	95.9% (inactive)
Cc1cccc(N2CCN(C(=O)C3CCCN(S(=O)(=O)c4cccc5cccnc45)C3)CC2)c1C (stereo not given)	35.8% (inactive)
O=C(Cn1cc2c(n1)CCCCC2)N1CCCCC1	92.4% (inactive)
c1ccc(OCc2nn3c(-c4ccccn4)nnc3s2)cc1	94% (inactive)
Cc1ccc(Cl)cc1N1CCN(C(=O)CCC(=O)O)CC1	91.3% (inactive)
Clc1ccc(-c2nc(-c3ccccn3)no2)cc1Cl	67.7% (inactive)
O=C(c1ccccc1)c1cccc(NC(=O)c2ccco2)c1	96.3% (inactive)
Cc1noc(NS(=O)(=O)c2ccc(NC(=O)CCn3c(=O)oc4ccccc43)cc2)c1C	96.2% (inactive)
Cc1noc(C)c1CSCC(=O)OCC(=O)NC1CCCCC1	99.3% (inactive)
O=C(CCc1nc2ccccc2[nH]1)NCc1ccc2c(c1)OCO2	91.7% (inactive)
Nc1c(Br)cc(Br)c(N2CCCC2=O)c1Br	92.7% (inactive)
C1=C(N2CCOCC2)/C(=C/c2nc3ccccc3[nH]2)CC1	82.1% (inactive)
COc1ccc(C(C)(C)C)cc1NC(=O)COC(=O)c1cnc(C)cn1	94.3% (inactive)
COc1ccccc1NC(=O)Nc1ccc(Br)cn1	87.7% (inactive)
Cc1onc(-c2ccccc2Cl)c1C(=O)N(C)C1CCCCC1	63.2% (inactive)
CSC1=N/C(=C\c2ccccc2F)C(=O)S1	104% (inactive)
Cc1nc2cc(-c3cccc(F)c3)nn2c(C)c1CCC(=O)N1CCN(c2ccccn2)CC1	77.1% (inactive)
COC(=O)c1c(NC(=O)CCN2CCOCC2)sc2c1CCCC2	89.7% (inactive)
CCOCCCNC(=O)C(NC(=O)CNC(C)=O)c1ccc(Cl)cc1 (stereo not given)	101% (inactive)
